From PubChem
GLS inhibitor: glutaminase GLS (human) inhibition. Potency, µM (series often up to 45.5 µM), without a hit: at the top dose activity change, negative = inhibition, most hits filed as inhibitors. actives 0.21% (n = 410,000). O94925. GLS enzymatic activity, qHTS titration; note: % is set by controls: 0 for no effect and ±100 for the full control effect
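Read-out is an Amplex red fluorescence increase coupled through glutamate oxidase and HRP, measured before and after 30 min room-temperature incubation. hKGA is in 45 mM KH2PO4 (pH 8.2) with 0.02% Tween-20; glutamine added as 1mM solution.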
HP1b binding inh: blocks HP1-beta chromodomain binding to methylated histone tails; P83916; AlphaScreen HP1-beta / biotin-H3K9me3 peptide binding; Potency, µM (series often up to 114 µM), for inactives: at the top dose activity change, negative = inhibition, usual class: inhibitors; actives 0.56% (n = 390,000); note: nearly all actives have a fitted effect of over 70% in size
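HP1-beta protein (50 nM final) preincubated 30 min at room temperature with biotinylated H3(1-18)K9me3 peptide (50 nM) in PBS pH 7.4, 0.01% Tween-20, then compound added for 30 min. AlphaScreen streptavidin donor/nickel chelate acceptor beads (10 ug/mL final), 30 min dark, luminescence read.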
G9a inh: inhibitors of human histone lysine methyltransferase G9a; G9a H3K9 monomethylation, AlphaScreen, 2 h; Potency, µM (series often up to 102 µM), inactives show at the highest dose activity, negative = inhibition, hits mostly inhibitors; actives 8.8% (n = 350,000); AID 504332; note: % is set by controls: 0 for no effect and ±100 for the full control effect; nearly all actives have a fitted effect of over 75% in size
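Compounds were preincubated with 20 nM G9a for 15 min, after which biotinylated H3K9 peptide (500 nM) and SAM (20 uM) started a 2 h room-temperature reaction. Monomethylated product was quantified by antibody-based AlphaScreen chemiluminescence.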
JMJD2A Tudor inh: blocks the human JMJD2A Tudor domain; AlphaScreen JMJD2A-Tudor / H3K4me3 peptide binding; actives 4.4% (n = 390,000); O75164; AID 504339; Potency, µM (series often up to 114 µM), without a hit: at the highest dose activity change, negative = inhibition, actives largely listed as inhibitors; note: % is set by controls: 0 for no effect and ±100 for the full control effect; nearly all actives have a fitted effect of over 50% in size
BAZ2B block: blocks human BAZ2B | Q9UIF8 | AID 504333 | Potency, µM (doses to about 114 µM), for inactives: top-dose activity change, negative = inhibition, actives largely listed as inhibitors | AlphaScreen BAZ2B-H3K14Ac peptide displacement | actives 4.4% (n = 360,000); note: % is set by controls: 0 for no effect and ±100 for the full control effect; nearly all actives have a fitted effect of over 60% in size
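In this displacement format the biotinylated H3(5-23) peptide acetylated at Lys14 serves as ligand at 50 nM, with BAZ2B at 50 nM in PBS pH 7.4 containing 0.01% Tween-20. Donor and acceptor beads are 10 ug/mL final.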
The depositor's hits bear a star; ? = inconclusive; . = no result given; [ ] = another dose, or the depositor's remark. Only some compounds are listed: those with a hit (about 10% of all), similar ones and a draw of the others. Calls come from the whole dose curve; as a rule, active = well fitted curve in the direction sought with a large enough effect; inconclusive = small, poorly fitted or top-dose-only effect, or another doubt; inactive = no such curve, though single readings can be large; an effect the other way counts as inactive or inconclusive. Potency is the fitted concentration of half-maximal effect.

SMILES | GLS inhibitor | HP1b binding inh | G9a inh | JMJD2A Tudor inh | BAZ2B block
Cc1sc2c(c1C)C(=O)NC(c1ccccc1F)N2 (stereo not given) | -3% | ? | 10µM* | ? | -27%
CCNC(=S)NS(=O)(=O)c1ccccc1 | 5% | -31% | 28µM* | 40µM* | ?
O=c1c2oc3ccccc3c2ncn1Cc1ccccc1F | 8% | 32% | ? | 9% | -16%
COc1cc(NC(=O)CNC(c2ccccc2)c2ccccc2)cc(OC)c1OC | 67% | 7% | 19% | -17% | -12%
CC(=O)c1cc(-c2ccccc2)n(CC(=O)N2CCN(C3CCCC3)CC2)c1C | -10% | -14% | 7%[12.7 µM] | 12%[11.4 µM] | 50µM*
Cc1ccc(/C=N/NC(=O)C[n+]2ccccc2)o1 | 4% | -25% | -39% | 3% | -20%
Cc1cc(C)c2c(=O)n(CC(=O)Nc3cccc(Cl)c3C)sc2n1 | ? | 7.9µM* | 0.28µM* | 2µM* | ?
Cc1cc(C)c2sc(NNC(=O)c3ccc(S(=O)(=O)N4CCc5ccccc5C4)cc3)nc2c1 | 22% | 5% | ? | 3.5µM* | 5.6µM*
FC(F)(F)c1ccccc1-n1c(CN2CCCCC2)n[nH]c1=S | 4% | 21% | 20µM* | 22µM* | -24%
Cc1cccc(N=N/C(=C\O)C(=O)c2ccc(Br)cc2)c1 | -2% | -9% | 11µM* | ? | ?
Cc1cc(N(CCO)CCO)ccc1C(c1ccc(N(CCO)CCO)cc1C)c1ccccc1Cl | 16% | ? | 7.9µM* | 28µM* | 45µM*
O=C(CSc1nc(NS(=O)(=O)c2ccccc2)cc(=O)[nH]1)Nc1ccccc1Cl | -15% | 20% | -17% | 0% | ?
Cc1ccc(C)c(OCc2cc(C(=O)N3CCN(c4ccccc4)CC3)no2)c1 | 10% | 39% | . | -2% | -20%
COc1ccc(N2C(=O)N(Cc3cccc(F)c3)c3ccccc3S2(=O)=O)cc1 | . | . | 7% | . | -18%
Cc1ccc(-c2cc(C(F)(F)F)n3nc(C(=O)Nc4ccc(C#N)cc4)cc3n2)cc1 | 0% | 2% | 3%[59 µM] | -12% | -13%
Cc1oc(C)c2c(=O)cc(-c3ccc4c(c3)OCO4)cc(OC(=O)c3ccccc3Br)c12 | 6% | -16% | 13µM* | ? | ?
CC1Cc2ccccc2N1C(=O)CSc1ncccc1C(=O)O (stereo not given) | 11% | 18% | 79µM* | -12% | -4%
O=S(=O)(NCc1ccccn1)c1ccc2ccccc2c1 | 2% | 24% | 13% | -7% | 0%
CCCC(c1nnnn1Cc1cccs1)N1CCN(c2ccc(OC)cc2)CC1 (stereo not given) | 37% | ? | 18µM* | ? | 45µM*
O=C(COC(=O)/C=C/c1cccc(F)c1)Nc1ncccn1 | ? | -5% | 71µM* | ? | 56µM*
Cc1ccccc1NN=Nc1nc2c([nH]1)c(=O)n(C)c(=O)n2C | -3% | ? | 4µM* | ? | -30%
C=CCNC(=S)Nc1ccc(OC)c(S(=O)(=O)N2CCOCC2)c1 | 18% | 37% | -16% | -6% | -7%
Fc1ccc(N2CCN(Cc3cn[nH]c3-c3ccccc3)CC2)cc1 | 1% | -17% | 71µM* | -35% | -25%
COc1ccc(C2NC(=O)C(C#N)=C(S)N2c2ccc(C)cc2)cc1OC (stereo not given) | 21% | 11% | 45µM* | -21% | -31%
CC(C)(c1cc(Cl)c(O)c(CN2CCOCC2)c1)c1cc(Cl)c(O)c(CN2CCOCC2)c1 | 20% | -14%[57 µM] | . | -33% | .
SMILES | GLS inhibitor | HP1b binding inh | G9a inh | JMJD2A Tudor inh | BAZ2B block
Cc1nn(-c2ccccc2)c(C)c1/C=C/C(=O)OCC(=O)Nc1ncc(C(F)(F)F)cc1Cl | -1% | 19% | 15% | -13% | 0%
O=C(O)c1cc(-c2cccs2)nn1-c1ccccc1 | 0% | 28% | 45µM* | -4% | -38%
COC(=O)c1sc(N)c(C(=O)OC)c1COC(=O)CNS(=O)(=O)c1cccc(C#N)c1 | 15% | 13% | 12%[59 µM] | -21% | -3%
O=c1[nH]c2ccc(S(=O)(=O)Nc3cc(Cl)ccc3O)cc2o1 | 8% | -4% | 3.2µM* | ? | 40µM*
Cc1cccc(C)c1NC(=O)CN(C)C(=O)c1cc(S(=O)(=O)N2CCOCC2)ccc1N1CCCC1 | 1% | 22% | 5%[0.501 µM] | -10% | ?
CC(C)c1cc(C(=O)O)c2ccccc2n1 | -7% | 72% | 4% | -1%[11.4 µM] | -23%
COc1ccc(Cc2n[nH]c(=S)o2)cc1 | 12% | 26% | . | 32µM* | -4%
CC1CCc2sc(C(=O)NCc3ccccn3)cc2C1 (stereo not given) | -5% | 57% | 27%[12.7 µM] | -33% | 8%
Cc1cccc(C(=O)Nc2nnc(-c3cccnc3)o2)c1 | 45% | 17% | 36% | ? | 50µM*
CCO/C=C/C(O)(CNC(=O)COc1ccccc1F)C(F)(F)F (stereo not given) | -7% | 28% | -14%[59 µM] | -1% | 9%
CCOc1ccc(OCC)c(S(=O)(=O)NCCOC23CC4CC(CC(C4)C2)C3)c1 | 0% | 55% | 32%[59 µM] | 13% | 5%
O=C(CSc1nc2ccc(NC(=O)c3ccccc3C(=O)O)cc2s1)Nc1c(Cl)cccc1Cl | 29% | -6% | 71µM* | -26% | ?
Cc1sc(NC(=O)c2ccccc2)c(C(=O)N2CCN(C)CC2)c1C | 9% | 8% | 4%[12.7 µM] | -10% | 8%
Cc1c(N=N/C(C(=O)Nc2ccccc2)=C(/O)c2ccccc2)c(=O)n(-c2ccccc2)n1C | 11% | -4% | 14µM* | ? | 8.9µM*
CCCC(=O)N(C)c1nnc(-c2ccc(OC)cc2)s1 | 2% | 23% | 45µM* | -4% | -3%
N#CC1=C(S)N(c2ccccc2)C(c2ccc(-c3cc(Cl)ccc3Cl)o2)NC1=O (stereo not given) | -9% | 4% | ? | -32% | 50µM*
O=C(Nc1nnc(C2=COCCO2)o1)c1cccc(C(F)(F)F)c1 | -6% | 51% | -1% | -4% | ?
CC(C)CNC(=O)c1ccccc1C(=O)NC1(C(=O)NCC(C)C)CCCC1 | -6% | 27% | . | 0% | .
